Integrin act MD = qHTS for Activators of Integrin-Mediated Alleviation for Muscular Dystrophy; alpha7betagal myoblasts, beta-gal FDG fluorescence, 48 h; 350,000 tested, 0.064% active; Potency, µM (doses to about 38.3 µM), without a hit: at the highest dose activation, usual class: activators;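 further: potency means the concentration at half of the fitted maximal effect; 100% = response of the positive control SU9516; nearly all actives have a fitted effect of over 60% in size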
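Alpha7betagal+/- myoblasts (passage 13) were plated 16-24 hr, then exposed to compounds (1:260 dilution of DMSO stock) for 48 hours at 37C. After MPER lysis, β-galactosidase reporter activity was read as FDG fluorescence (ex 480/em 540) after 30 minutes.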
IL1B secr inh = qHTS for Inhibitors of Inflammasome Signaling: IL-1-beta AlphaLISA Primary Screen; AID 743279, 2014; activity change, % at 57.5 µM; THP-1 LPS/ATP IL-1B secretion, AlphaLISA, 16 h; stronger effect = lower value; 360,000 tested, 4.7% active; in the data active means activity change below about -50%; inconclusive means mostly about -30% to -49%; further: on the % scale 0 is the no-effect control and ±100 the full control effect
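Secreted IL-1B measured by AlphaLISA bead assay after 16 h compound exposure of THP-1 cells; compounds (final up to 57.5 uM) added 1 h before LPS (250 ng/mL) and ATP (1.25 mM) stimulation; lower signal means less secretion.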
ATXN2 expr inh = Primary qHTS for Inhibitors of ATXN expression; HEK-293 ATXN2-luciferase reporter, luminescence, 24 h; Potency, µM (highest dose often 57 µM), inactives show at the highest dose activity change, negative = inhibition, hits mostly inhibitors; 360,000 tested, 0.72% active; AID 1745845, 2022; further: potency means the concentration at half of the fitted maximal effect; on the % scale 0 is the no-effect control and ±100 the full control effect; nearly all actives have a fitted effect of over 55% in size
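qHTS (up to 57 uM final) was run with 24 h compound exposure of reporter cells at 37 °C. Each well was multiplexed: SteadyGlo luminescence measured ATXN2-luciferase expression after a fluorogenic Gly-Phe-AFC viability readout (25 uM final).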
DRD3 antagonist = qHTS of D3 Dopamine Receptor Antagonist: qHTS | D(3) dopamine receptor (Homo sapiens), P35462 | D3R cells, DiscoveRx beta-arrestin luminescence, antagonist mode; stronger effect = lower value | max response, negative = inhibition, % | 360,000 tested, 2.5% active; in the data active means max response below about -50%; inconclusive means no clear call, values can overlap the other calls; further: on the % scale 0 is the no-effect control and ±100 the full control effect
Target sequence (P35462 whole entry, looked up): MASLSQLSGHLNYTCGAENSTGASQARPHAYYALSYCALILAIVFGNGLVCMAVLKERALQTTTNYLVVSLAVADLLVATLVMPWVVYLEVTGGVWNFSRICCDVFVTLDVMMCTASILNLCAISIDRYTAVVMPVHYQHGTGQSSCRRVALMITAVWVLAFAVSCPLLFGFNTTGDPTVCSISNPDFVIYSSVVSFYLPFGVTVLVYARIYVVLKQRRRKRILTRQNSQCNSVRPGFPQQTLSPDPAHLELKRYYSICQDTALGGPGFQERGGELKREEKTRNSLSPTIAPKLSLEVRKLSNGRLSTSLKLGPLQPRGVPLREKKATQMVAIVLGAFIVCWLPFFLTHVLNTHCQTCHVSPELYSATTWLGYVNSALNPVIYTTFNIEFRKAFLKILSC
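Cells plated overnight at 1500 cells/well, then exposed to library compounds with dopamine controls for 90 minutes at 37 degrees C. DiscoveRx reagent added for 30–60 minutes at room temperature; luminescence read, quantitative HTS format.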
S2 tox = Viability Counterscreen for Primary qHTS for Inhibitors of ATXN expression. S2 cells (HEK-293 line with an ATXN2-luciferase reporter) viability, CellTiter-Fluor protease fluorescence, 24 h. Potency, µM (doses to about 56.7 µM), most hits filed as cytotoxic. 400,000 tested, 0.49% active. AID 651635, 2014; further: potency means the concentration at half of the fitted maximal effect; nearly all actives have a fitted effect of over 40% in size
DRD3 agonist = qHTS of D3 Dopamine Receptor Agonist: qHTS | D3R DiscoveRx beta-arrestin cells, luminescence, 90 min | 410,000 tested, 0.58% active | D(3) dopamine receptor (Homo sapiens), P35462 | max activation, %; in the data active means max activation above about 30%; further: 0% is about no effect
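Agonist-mode cell screen: cells plated at 1500/well and incubated overnight at 37 °C, then exposed to library compounds for 90 min at 37 °C. Detection reagent was added for 30–60 min at room temperature, and luminescence was read.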
Numbers without * were called inactive; i = inactive; ? = inconclusive; · = no result shown; [ ] = dose if it differs, or a comment. A selection: hits, their analogues and other compounds. The true share with any hit is near 7%. Unless noted, the call rests on the fitted dose curve; in most records, active means well fitted curve in the direction sought with a large enough effect; inconclusive means small, poorly fitted or top-dose-only effect, or another doubt; inactive means no such curve, though single readings can be large; an effect the other way counts as inactive or inconclusive.

SMILES	Integrin act MD	IL1B secr inh	ATXN2 expr inh	DRD3 antagonist	S2 tox	DRD3 agonist
Cc1ccc(-n2nc(C)c3c(C)cc(=O)n(CC(=O)Nc4cccc(C)c4C)c32)cc1	·	·	1%	·	i	-18
Cc1cc(C)n(CC(O)COc2ccc(Cl)cc2Cl)n1 (stereo not given)	38%	-52*	28%	-3	i	4
Cc1ccc(OCCN2CCN(C)CC2)c([N+](=O)[O-])c1	-12%	-9	0%	-53*	i	7
COc1ccc(C(=O)CCS(=O)(=O)c2ccc(C)cc2)cc1OC	-55%	-82*	2%	1	i	2
COc1ccc(C(=O)Nc2ccc3c(c2)nc(CN2CCCC2)n3C)cc1	?	-12	-3%	-17	i	45*
O=C(c1[nH]c(C(F)(F)F)nc1-c1ccccc1)N1CCCN(Cc2ccc(F)cc2)CC1	·	6	8%	29	i	6
COc1ccc(NC(=O)CSc2nnc(Cc3cccn3C)n2-c2ccc(C)cc2)cc1OC	-23%	-3	-5%	106	i	30*
O=c1c2c(-c3ccccc3)csc2ncn1/N=C/c1c2ccccc2cc2ccccc12	11%[7.66 µM]	37	4%	30	i	14
Cc1ccc(S(=O)(=O)Nc2c(C)cc([N+](=O)[O-])cc2C)cc1	4%	0	-15%	-14	i	2
COc1cc(NC(=O)c2ccccc2Cl)c2ncccc2c1	-22%	0	-16%	1	i	-10
C[C@H]1CC[C@]2(O[C@H](CCO)C[C@@H](O)[C@@H]2O)O1	7%	24	-2%	0	i	-4
Cc1cccc(N2CCN(C(=O)c3cc(S(=O)(=O)N(C)C)ccc3N3CCCC3)CC2)c1C	-9%	-58*	-8%	0	i	-3
Cc1ccc(/C=C2/CNC/C(=C/c3ccc(C)cc3)C2=O)cc1	-56%	-106*	?	-51*	?	-5
N#Cc1c(N)n(C2OC(CO)C(O)C2O)c2ncnc(N)c12 (stereo not given)	-52%	-102*	0.3µM*	?	?	-6
Cc1oc(-c2cccs2)nc1CN1CC[C@@](O)(c2ccccc2)[C@H]2CCCC[C@@H]21	-41%	-74*	-13%	?	?	-12
Cn1c(=N)n(CC(=O)c2ccc(Br)s2)c2ccccc21	-61%	-95*	23%	?	?	8
CN(C)c1ncnc2sc(-c3ccccc3)cc12	?	-55*	10%	1	i	-9
COc1cccc2cc(C(=O)C3=C(O)C(=O)N(CCN4CCOCC4)C3c3ccc(C)o3)oc12 (stereo not given)	-3%	25	2%	-13	i	-4
CCCCN(CC)CCCNC(=O)c1sc2nc3n(c(=O)c2c1C)CCCCC3	·	·	·	·	·	-15
NC(=O)c1cccc(-c2ccnc3c2CC(C(=O)NCc2cccc(Cl)c2)O3)c1 (stereo not given)	·	0	-13%	0	i	-10
COc1ccc(CNC(=O)c2c(C)oc3c2C(=O)c2ccccc2C3=O)cc1	-43%	37	?	-72*	i	-7
COCCn1c(SCC(=O)NC(C)c2ccccc2)nc2ccccc21 (stereo not given)	4%	-10	-7%	13	i	-3
CCO[C@@H]1OC(C(=O)NC2CC2)=C[C@H](c2ccc3c(c2)OCO3)[C@H]1CCCO	-15%	-9	6%	40	i	-5
COc1cc2c(cc1OC)CN(c1nc(CN3CCCC3)nc3sc(C)c(C)c13)CC2	-74%	-67*	-14%	62	i	5
Clc1ccc(-c2cn3nc4c(nc3n2)CCCC4)cc1	8%	-4	14µM*	-3	·	-4
SMILES	Integrin act MD	IL1B secr inh	ATXN2 expr inh	DRD3 antagonist	S2 tox	DRD3 agonist
CC(OC(=O)C1CCCC1)C(=O)Nc1ccc(C(N)=O)cc1 (stereo not given)	-1%	24	2%	0	i	-11
Cc1ccc(-n2nnnc2Sc2nc([N+](=O)[O-])nn2C)cc1C	-53%	-77*	-22%	-6	i	8
Cc1nnc(N2CCCC(C(=O)NCc3ccccc3F)C2)c2nn(-c3ccccc3)c(C)c12 (stereo not given)	?	5	-21%	3	i	-1
CC(NCc1cc(Br)ccc1OCC(=O)NCc1ccccc1)c1ccccc1 (stereo not given)	-59%	-68*	-27%	-18	?	-8
O=C(/C=C/c1cccs1)N1CCC2(CC1)Oc1ccc(F)cc1C(=O)C21CC(c2ccc(Cl)cc2)=NO1 (stereo not given)	8%	-15	-12%	0	i	0
C=CCn1c(C)cc(C(=O)CSc2nc3ccccc3c(=O)[nH]2)c1C	-41%	-19	15%	-62*	i	9
CC1CN(S(=O)(=O)c2ccc(C(=O)N(CCCN(C)C)c3nc4c(Cl)cccc4s3)cc2)CC(C)O1 (stereo not given)	0%	-54*	-7%	-17	i	-7
O=C(CSc1ncn[nH]1)Nc1cccc(S(=O)(=O)N2CCCCCC2)c1	1%	-5	-25%	0	i	0
O=C(O)c1c(-c2ccccc2)oc2ccc(OCc3ccc(Cl)c(Cl)c3)cc12	·	·	·	·	·	6
COc1ccc(NC(=O)/C(Cl)=C(/Cl)S(=O)Cc2ccc(Cl)cc2)cn1 (stereo not given)	-50%	-102*	2.5µM*	-116*	2.8µM*	-33
COc1ccc(N2CC(NC(=O)NC(C)(C)C)CC2=O)cc1 (stereo not given)	-9%	5	-6%	1	i	-2
Nc1ncnc2nc(SCc3ccc(Cl)cc3Cl)[nH]c12	-5%	-7	-21%	49	?	1
CCN1CCN(C(=O)NC2CC(=O)N(c3ccc(OC)cc3)C2)CC1 (stereo not given)	1%	-69*	-4%	7	i	5
COc1cc(CN2CCC(C(=O)NC(c3ccc(F)cc3)c3ncccc3C)CC2)cc(OC)c1 (stereo not given)	·	-22	-9%	0	i	-20
Cc1ccc2nc(C3CCCCC3)c(Cc3ccsc3)n2c1	·	-11	?	-10	?	-11
O=C(Nc1ccc(S(=O)(=O)N2CCOCC2)cc1)c1ccc([N+](=O)[O-])o1	-71%	-100*	?	?	?	-8
CSc1ncc2c(n1)-c1ccccc1N(Cc1ccc(F)cc1)S2(=O)=O	·	·	4%	·	i	9
O=C(/C=C1\NC2(CCCC2)Cc2ccccc21)C(=O)N/N=C/c1ccc(O)c(O)c1	-18%	?	-31%	?	?	-8
Cc1ccc(-c2nn(-c3ccccc3)cc2/C=C(\C#N)C(=O)NCc2ccccc2)cc1	24%	3	0%	-10	?	-3
Cn1c(N=Nc2ccccc2)nc2ccccc21	-7%	0	7%	-7	i	-5

Bioassay records: PubChem BioAssay, National Center for Advancing Translational Sciences (NCATS)
